Inconclusive results are not listed. The source made the active and inactive calls. Unless noted, calls follow the shape of the full dose curve.
Key:
[1] = Nuclear factor erythroid 2-related factor 2/antioxidant responsive element (Nrf2/ARE) small molecule agonists: qHTS cell viability counter screen in human keratinocytes (AID 1919968; active = well fitted curve in the direction sought with a large enough effect in the repeat runs; an effect the other way counts as inactive or inconclusive; also: nearly all actives have a fitted effect of over 55% in size)
Procedure, shortened: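 KeratinoSens HaCaT cells, 1,500/well, preincubated 5 h, then exposed to compounds in DMSO for 23 h at 37 C/5% CO2. Viability read as CellTiter-Fluor fluorescence after 1 h, in the same wells as the ARE-luciferase read.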

[2] = Nuclear factor erythroid 2-related factor 2/antioxidant responsive element (Nrf2/ARE) small molecule agonists: luciferase reporter gene qHTS assay in human keratinocytes (AID 1919969); also: nearly all actives have a fitted effect of over 35% in size
[3] = biological target: Gonadotropin-releasing hormone receptor (Homo sapiens) (UniProt P30968); assay: Human gonadotropin-releasing hormone receptor (GnRHR) small molecule agonists, calcium flux assay in GnRHR-HEK293 cells (AID 1920063); also: nearly all actives have a fitted effect of over 35% in size
Procedure, shortened: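 HEK293 cells stably expressing human GnRHR were dye-loaded for 1 h at 37 C. Compound was added in agonist mode and fluorescence (Ex/Em 480/540) recorded kinetically for 3 min. Fifteen concentrations, triplicates.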

[4] = biological target: KiSS-1 receptor (Homo sapiens) (UniProt Q969F8); assay: Human kisspeptin (KISS1R) small molecule agonists, calcium flux assay in KISS1R-HEK293 cells (AID 1920064; active = well fitted curve in the direction sought with a large enough effect in the repeat runs; an effect the other way counts as inactive or inconclusive)
Procedure, shortened: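 HEK293 cells stably expressing human KISS1R were loaded with calcium dye for 1 h at 37 C, then given compound; fluorescence (Ex/Em 480/540) was read kinetically for 3 min. Fifteen concentrations, triplicate.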

[5] = G protein-coupled receptor (GPCR) small molecule agonists, calcium flux assay: HEK293 wild type cell line counter screen (AID 1920065)
Procedure, shortened: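 Wild-type HEK293 cells plated 18 h, loaded with calcium dye 1 h at 37 C, then compounds added in agonist mode (ATP as positive control). Kinetic fluorescence Ex/Em 480/540 recorded 3 min at 1 sec intervals; 15 concentrations, triplicate.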

[6] = p53 small molecule agonists, cell-based qHTS assay with rat liver microsomes (AID 1963578)
Procedure, shortened: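 Metabolic activation is supplied by rat liver microsomes with NADPH (each 0.5 mg/mL final). p53RE-bla cells incubate with compound 16 h at 37 C; reporter activity is measured by LiveBLAzer fluorescence.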

[7] = p53 small molecule agonists, cell-based qHTS assay with human liver microsomes: qHTS cell viability counter screen (AID 1963579); also: nearly all actives have a fitted effect of over 45% in size
Procedure, shortened: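 After the 460/530 nm beta-lactamase read, CellTiter-Glo was added to the same wells and luminescence measured after 30 min at room temperature, giving viability of p53RE-bla cells treated 16 h with compounds plus microsomes and NADPH.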

[8] = p53 small molecule agonists, cell-based qHTS assay with rat liver microsomes: qHTS cell viability counter screen (AID 1963580); also: nearly all actives have a fitted effect of over 45% in size
Procedure, shortened: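 In HCT-116 cells carrying a p53 response element-bla reporter, compounds were metabolically activated in situ by rat liver microsomes with NADPH over 16 h. Cell ATP content then served as the cytotoxicity measure.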

[9] = p53 small molecule agonists, cell-based qHTS assay (AID 1963582; active = well fitted activation curve with a large enough effect in the signal ratio in the repeat runs, not every such curve was filed as active; the % refers to the signal ratio)
Procedure, shortened: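 p53RE-bla reporter cells, compounds added in DMSO after 5 h plating, incubated 16 h at 37 C. Beta-lactamase read via 2 h room-temperature LiveBLAzer B/G FRET substrate, fluorescence intensity.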

[10] = biological target: 5-hydroxytryptamine receptor 2A (Homo sapiens) (UniProt P28223); assay: 5-hydroxytryptamine receptor 2A (HTR2A) small molecule antagonists, cell-based qHTS assay (AID 1963586); also: nearly all actives have a fitted effect of over 45% in size
Procedure, shortened: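 Antagonist-mode intracellular calcium assay: DOI (4 nM) added after 5 min compound pre-incubation at room temperature to dye-loaded HTR2A-CHO cells. Fluorescence followed for 3 min, sampled every second.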

[11] = biological target: 5-hydroxytryptamine receptor 2A (Homo sapiens) (UniProt P28223); assay: 5-hydroxytryptamine receptor 2A (HTR2A) small molecule agonists, cell-based qHTS assay (AID 1963587); also: nearly all actives have a fitted effect of over 30% in size
Procedure, shortened: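 HTR2A-CHO cells, plated 18 h at 37 C/5% CO2, dye-loaded 1 h at 37 C; compounds in DMSO added by pin tool (agonist mode). Intracellular calcium flux read as kinetic fluorescence on FDSS over 2 min at 1 s intervals.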

[12] = biological target: Muscarinic acetylcholine receptor M1 (Homo sapiens) (UniProt P11229); assay: Cholinergic receptor muscarinic 1 (CHRM1) small molecule antagonists, cell-based qHTS assay (AID 1963588); also: nearly all actives have a fitted effect of over 40% in size
Procedure, shortened: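 CHRM1-CHO calcium-flux assay, antagonist mode. Cells were seeded 18 h, dye-loaded 1 h at 37 C and given compound for 5 min at RT, then acetylcholine was added at 50nM. FDSS fluorescence was read 3 min; 15 concentrations, three runs.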

[13] = biological target: Muscarinic acetylcholine receptor M1 (Homo sapiens) (UniProt P11229); assay: Cholinergic receptor muscarinic 1 (CHRM1) small molecule agonists, cell-based qHTS assay (AID 1963589); also: nearly all actives have a fitted effect of over 35% in size
Procedure, shortened: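 CHO cells stably expressing human CHRM1 were loaded with calcium dye for 1 h at 37 C, then compound was added in agonist mode. Intracellular calcium fluorescence was followed kinetically at 1 s intervals. Fifteen concentrations were tested in three independent runs.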

[14] = cAMP Responsive Elements (CRE) small molecule antagonists, cell-based qHTS assay (AID 1963591; active = well fitted inhibition curve with a large enough effect in the signal ratio in the repeat runs, not every such curve was filed as active; the % refers to the signal ratio)
Procedure, shortened: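 CRE-bla HEK293T cells plated 18 h, then given compound plus NKH477 at 0.25 uM final for 3 h at 37C. Beta-lactamase reporter read with LiveBLAzer B/G FRET substrate after 2 h at room temperature.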

[15] = biological target: Beta-2 adrenergic receptor (Homo sapiens) (UniProt P07550); assay: Adrenergic beta2 receptor (ADRB2) small molecule antagonists, cell-based qHTS assay (AID 1963592); also: series mostly up to about 92 µM; nearly all actives have a fitted effect of over 50% in size
Procedure, shortened: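 Cells (CHO, stable ADRB2 overexpression) incubated 18-20hr at 37C; compounds added from DMSO; agonist mix (1nM isoproterenol, 100uM IBMX, 25uM Ro-20-1724) added; 0.5hr RT; d2-cAMP and anti-cAMP-cryptate added; 1hr RT; 665/615 nm read.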

[16] = biological target: Beta-2 adrenergic receptor (Homo sapiens) (UniProt P07550); assay: Adrenergic beta2 receptor (ADRB2) small molecule agonists, cell-based qHTS assay (AID 1963593);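 also: CHO cells stably overexpressing human ADRB2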
Procedure, shortened: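 CHO cells stably over-expressing ADRB2 were plated overnight at 37C, then dosed with compounds plus a stimulation mix containing 100uM IBMX and 25uM Ro-20-1724 for 0.5hr at room temperature. cAMP was measured by HTRF competition, 1hr.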

[17] = biological target: D(2) dopamine receptor (Homo sapiens) (UniProt P14416); assay: Dopamine D2 receptor (DRD2) small molecule agonists, cell-based qHTS assay (AID 1963594); also: nearly all actives have a fitted effect of over 35% in size
Procedure, shortened: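 HEK293 cells stably expressing DRD2 were cultured 24 h at 37 C, then given Ro20-1724 (0.1 mM final) and compounds for 10 min at room temperature. NKH477 (200nM) was then added for 30 min. cAMP was read by HTRF.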

[18] = biological target: D(2) dopamine receptor (Homo sapiens) (UniProt P14416); assay: Dopamine D2 receptor (DRD2) small molecule antagonists, cell-based qHTS assay (AID 1963595; active = well fitted inhibition curve with a large enough effect in the signal ratio in the repeat runs, with a control signal flat; the % refers to the signal ratio)
Procedure, shortened: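 Antagonist mode in DRD2-HEK293 cells: after compound addition with 0.1 mM Ro20-1724, cells received quinpirole (12 nM) and NKH477 (200 nM) for 30 min at room temperature; HTRF cAMP read after 1 h detection.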

[19] = p53 small molecule agonists, cell-based qHTS assay: qHTS cell viability counter screen (AID 1963581); also: nearly all actives have a fitted effect of over 45% in size
Procedure, shortened: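 p53RE-bla HCT-116 cells, compounds added 5 h after plating and incubated 16 h at 37 C. Cytotoxicity measured in the same wells as intracellular ATP by CellTiter-Glo luminescence after 30 min at room temperature.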

[20] = cAMP Responsive Elements (CRE) small molecule agonists, cell-based qHTS assay (AID 1963590)
Procedure, shortened: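 CRE-bla HEK 293T cells, 2,000/well in DMEM with 10% dialyzed FBS and 25 mM HEPES, pre-incubated 18 h at 37 C, then exposed to compound 3 h at 37 C. Beta-lactamase reporter read with LiveBLAzer B/G FRET substrate after 2 h at room temperature.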

Measured: Potency

Sequence of Muscarinic acetylcholine receptor M1 (Homo sapiens) (P11229 whole entry, looked up): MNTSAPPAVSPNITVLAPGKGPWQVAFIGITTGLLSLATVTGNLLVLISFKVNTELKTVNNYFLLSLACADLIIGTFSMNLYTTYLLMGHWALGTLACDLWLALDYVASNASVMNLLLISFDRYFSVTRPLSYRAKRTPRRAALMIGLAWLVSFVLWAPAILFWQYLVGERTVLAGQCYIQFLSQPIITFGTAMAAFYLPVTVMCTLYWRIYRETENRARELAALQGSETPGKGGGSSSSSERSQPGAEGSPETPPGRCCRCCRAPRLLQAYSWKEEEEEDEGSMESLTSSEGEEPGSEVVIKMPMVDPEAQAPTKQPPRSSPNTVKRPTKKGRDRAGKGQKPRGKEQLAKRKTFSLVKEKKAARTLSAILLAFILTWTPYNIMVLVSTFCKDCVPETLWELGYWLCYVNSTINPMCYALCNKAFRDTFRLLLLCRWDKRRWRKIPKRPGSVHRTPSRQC
Sequence of Gonadotropin-releasing hormone receptor (Homo sapiens) (P30968 whole entry, looked up): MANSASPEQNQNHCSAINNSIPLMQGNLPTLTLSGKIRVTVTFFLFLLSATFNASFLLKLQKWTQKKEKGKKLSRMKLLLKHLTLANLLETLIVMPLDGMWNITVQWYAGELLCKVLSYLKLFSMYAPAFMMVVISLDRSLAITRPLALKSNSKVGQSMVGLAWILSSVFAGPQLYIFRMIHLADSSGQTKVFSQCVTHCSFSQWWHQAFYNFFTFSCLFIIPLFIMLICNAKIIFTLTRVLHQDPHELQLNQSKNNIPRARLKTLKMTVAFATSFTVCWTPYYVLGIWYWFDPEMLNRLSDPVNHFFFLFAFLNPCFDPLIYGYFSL
Sequence of 5-hydroxytryptamine receptor 2A (Homo sapiens) (P28223 whole entry, looked up): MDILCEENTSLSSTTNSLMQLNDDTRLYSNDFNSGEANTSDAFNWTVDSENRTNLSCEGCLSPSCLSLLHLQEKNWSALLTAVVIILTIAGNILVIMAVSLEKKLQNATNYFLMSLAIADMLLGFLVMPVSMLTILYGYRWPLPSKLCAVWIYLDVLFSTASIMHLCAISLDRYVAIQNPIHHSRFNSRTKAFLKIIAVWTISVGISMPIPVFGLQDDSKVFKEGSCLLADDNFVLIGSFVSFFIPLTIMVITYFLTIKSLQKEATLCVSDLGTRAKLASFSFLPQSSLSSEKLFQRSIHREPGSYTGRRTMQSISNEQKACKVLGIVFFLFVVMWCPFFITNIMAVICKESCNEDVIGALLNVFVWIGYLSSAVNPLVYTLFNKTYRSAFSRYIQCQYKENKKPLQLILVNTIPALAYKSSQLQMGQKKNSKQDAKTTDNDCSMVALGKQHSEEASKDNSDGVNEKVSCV
Sequence of KiSS-1 receptor (Homo sapiens) (Q969F8 whole entry, looked up): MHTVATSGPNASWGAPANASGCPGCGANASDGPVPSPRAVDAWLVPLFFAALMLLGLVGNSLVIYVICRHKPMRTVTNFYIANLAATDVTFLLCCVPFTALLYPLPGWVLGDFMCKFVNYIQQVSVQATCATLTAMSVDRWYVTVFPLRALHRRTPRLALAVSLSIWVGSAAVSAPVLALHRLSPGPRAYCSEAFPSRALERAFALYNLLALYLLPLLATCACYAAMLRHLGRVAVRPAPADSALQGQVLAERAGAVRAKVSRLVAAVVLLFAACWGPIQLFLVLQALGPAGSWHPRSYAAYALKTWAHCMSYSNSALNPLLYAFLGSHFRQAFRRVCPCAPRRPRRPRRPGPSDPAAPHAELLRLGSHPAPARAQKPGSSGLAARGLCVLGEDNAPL
Sequence of Beta-2 adrenergic receptor (Homo sapiens) (P07550 whole entry, looked up): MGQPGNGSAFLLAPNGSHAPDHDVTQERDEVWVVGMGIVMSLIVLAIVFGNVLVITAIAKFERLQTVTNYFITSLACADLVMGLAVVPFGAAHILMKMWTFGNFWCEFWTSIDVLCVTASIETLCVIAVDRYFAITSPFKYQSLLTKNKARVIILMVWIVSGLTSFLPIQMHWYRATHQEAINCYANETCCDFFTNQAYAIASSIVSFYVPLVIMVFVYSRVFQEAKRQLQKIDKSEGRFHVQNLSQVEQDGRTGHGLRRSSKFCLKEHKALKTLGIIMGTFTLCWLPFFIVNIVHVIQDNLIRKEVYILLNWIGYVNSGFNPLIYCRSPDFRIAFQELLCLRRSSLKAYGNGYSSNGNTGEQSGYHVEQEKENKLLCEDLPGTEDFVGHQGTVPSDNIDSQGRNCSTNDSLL
Sequence of D(2) dopamine receptor (Homo sapiens) (P14416 whole entry, looked up): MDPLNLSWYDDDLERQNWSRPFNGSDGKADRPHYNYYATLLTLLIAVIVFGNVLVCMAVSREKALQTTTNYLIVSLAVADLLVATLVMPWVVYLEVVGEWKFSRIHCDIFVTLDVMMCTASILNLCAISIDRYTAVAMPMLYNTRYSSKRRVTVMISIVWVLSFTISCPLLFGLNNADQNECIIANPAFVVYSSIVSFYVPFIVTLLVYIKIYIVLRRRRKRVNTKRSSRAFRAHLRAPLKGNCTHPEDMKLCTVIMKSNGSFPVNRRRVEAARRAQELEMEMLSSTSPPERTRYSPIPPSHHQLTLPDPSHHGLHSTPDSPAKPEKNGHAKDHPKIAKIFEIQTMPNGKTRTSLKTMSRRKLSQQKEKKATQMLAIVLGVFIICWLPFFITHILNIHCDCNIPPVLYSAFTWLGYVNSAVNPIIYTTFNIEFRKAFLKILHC

CSc1nnc(C(C)(C)C)c(=O)n1N
inactive: [1] | [2] | [3] | [4] | [5] | [6] | [7] | [8] | [9] | [10] | [11] | [12] | [13] | [14] | [15] | [16] | [17] | [18]

OCC(O)CCl (stereo unspecified)
inactive: [1] | [2] | [3] | [4] | [5] | [6] | [7] | [8] | [19] | [9] | [10] | [12] | [13] | [20] | [14] | [17] | [18]

CC(Br)C(=O)O (stereo unspecified)
inactive: [1] | [2] | [3] | [4] | [5] | [6] | [7] | [8] | [19] | [9] | [12] | [13] | [20] | [14] | [15] | [16] | [17] | [18]

CCNc1nc(Cl)nc(NC(C)(C)C#N)n1
inactive: [1] | [2] | [3] | [4] | [5] | [6] | [7] | [8] | [19] | [9] | [10] | [11] | [12] | [13] | [20] | [14] | [15] | [16] | [17] | [18]

CC(C)C(C)(N)C#N (stereo unspecified)
inactive: [1] | [2] | [3] | [4] | [5] | [6] | [7] | [8] | [19] | [9] | [10] | [11] | [12] | [13] | [20] | [14] | [15] | [17] | [18]

Cc1ccc(C(=O)Cl)cc1
inactive: [1] | [2] | [3] | [4] | [5] | [6] | [7] | [8] | [19] | [9] | [10] | [11] | [12] | [13] | [20] | [14] | [15] | [16] | [17] | [18]

Clc1ccc(Cl)cc1
inactive: [1] | [2] | [3] | [4] | [5] | [6] | [7] | [8] | [19] | [9] | [10] | [11] | [12] | [13] | [20] | [14] | [16] | [17] | [18]
